Source: PubChem BioAssay (Tox21)
Inconclusive results are not listed. Calls of active or inactive are those of the source. Unless noted, the call rests on the fitted dose curve; in most records, active means well fitted curve in the direction sought with a large enough effect in the repeat runs; inconclusive means weak or mixed curves; inactive means no such curve, though single readings can be large; an effect the other way counts as inactive or inconclusive.

Tests used:
[1] = qHTS assay to identify small molecule antagonists of the estrogen related receptor (ERR) signaling pathway - cell viability counter screen (AID 1224818); further: series mostly up to about 46 µM
Method in brief: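 ERR cells, 2,000 per well, compound added after 6 h and incubated 17.5 h at 37 C. Viability read by CellTiter-Fluor fluorescence after a further 30 min at 37 C.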

[2] = qHTS assay to identify small molecule antagonists of the estrogen related receptor (ERR) signaling pathway (AID 1224819;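 further: luminescence from an ERR-driven luciferase reporter measured with One-Glo reagent; series mostly up to about 46 µM; nearly all actives have a fitted effect of over 50% in size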)
Method in brief: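 ERR reporter cell line (NTP) plated at 2,000 cells/well, settled 6 h at 37C/5% CO2, then exposed to LOPAC compounds for 18 h at 37C. One-Glo luciferase luminescence read after 30 min at room temperature.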

[3] = qHTS assay to identify small molecule agonists of the estrogen related receptor (ERR) signaling pathway (AID 1224820)
Method in brief: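 Quantitative HTS of the LOPAC library used NTP ERR reporter cells treated 18 h at 37 C. Signal is luminescence after One-Glo addition and a 30 min room-temperature incubation.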

[4] = tested on: estrogen-related receptor alpha (ERRalpha) with PGC-1alpha coactivator, human; assay: qHTS assay to identify small molecule antagonists of the estrogen related receptor signaling pathway with the pleiotropic PPARgamma coactivator (PGC) (AID 1224821; calls by dose curve;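 further: series mostly up to about 46 µM; lower luminescence signal means antagonism of PGC/ERR signalling; nearly all actives have a fitted effect of over 50% in size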)
Method in brief: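 Quantitative HTS for antagonism: PGC/ERR cells received compounds after 6 h attachment and were incubated 18 h at 37 C, with luminescence (One-Glo) as the endpoint.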

[5] = qHTS assay to identify small molecule antagonists of the estrogen related receptor signaling pathway with the pleiotropic PPARgamma coactivator (PGC) cell viability counter screen (AID 1224822; further: series mostly up to about 46 µM)
Method in brief: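 PGC/ERR cells rested 6 h, then compound-treated 17.5 h at 37 C. CellTiter-Fluor added for 30 min at 37 C, viability measured by fluorescence intensity.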

[6] = qHTS assay to identify small molecule agonists of the estrogen related receptor signaling pathway with the pleiotropic PPARgamma coactivator (PGC) (AID 1224823)
Method in brief: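 Cell-based luciferase assay in the NTP-supplied PGC/ERR line, 2,000 cells/well; 18 h compound exposure at 37 C, luminescence after One-Glo.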

[7] = qHTS assay for small molecule agonists of the p53 signaling pathway (AID 651631; calls by dose curve; further: nearly all actives have a fitted effect of over 15% in size)
Method in brief: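 Stably transfected HCT-116 cells (beta-lactamase behind p53 response elements) get compounds after a 5 h settling period; 16 h later at 37 °C, FRET substrate is loaded and fluorescence read after 2 h.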

[8] = qHTS assay for small molecules that induce genotoxicity in human embryonic kidney cells expressing luciferase-tagged ATAD5 (AID 651632); further: nearly all actives have a fitted effect of over 15% in size
Method in brief: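 HEK293T cells carrying luciferase-tagged ATAD5 were given compound or DMSO vehicle and incubated 16 hr at 37C, 5% CO2. Luciferase activity was read after 30 min at room temperature with Amplite; a rise signals genotoxic stress.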

[9] = qHTS assay for small molecule agonists of the p53 signaling pathway - cell viability (AID 651633; calls by dose curve;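 further: p53RE-bla HCT reporter cells with a stable beta-lactamase p53 reporter; series mostly up to about 83 µM; nearly all actives have a fitted effect of over 30% in size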)
Method in brief: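 p53RE-bla cells were treated with compound for 16 hours at 37 C. Cytotoxicity was then measured as CellTiter-Glo luminescence after 30 min at room temperature.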

[10] = qHTS assay for small molecules that induce genotoxicity in human embryonic kidney cells expressing luciferase-tagged ATAD5 - cell viability (AID 651634; calls by dose curve; further: nearly all actives have a fitted effect of over 25% in size)
Method in brief: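 HEK293T cells carrying luciferase-tagged ATAD5, 2,000 cells/well, exposed to compound for 15.5 hr at 37C. Viability read as live-cell protease activity by CellTiter-Fluor fluorescence after 30 min at 37C.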

[11] = qHTS assay for small molecule disruptors of the mitochondrial membrane potential - cell viability (AID 720634; calls by dose curve;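 further: human HepG2 liver cancer cells; series mostly up to about 83 µM; nearly all actives have a fitted effect of over 20% in size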)
Method in brief: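 HepG2 cells, 2,000 per well, attached overnight, then treated 1 hr at 37 C, 5% CO2. Viability read as ATP by CellTiter-Glo luminescence after 30 min at room temperature. Read in the same wells as the m-MPI membrane-potential dye assay.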

[12] = qHTS assay for small molecule disruptors of the mitochondrial membrane potential (AID 720635)
Method in brief: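 HepG2 cells exposed to compound 1 hr at 37C, then Mito-MPS dye 30 min. Ratio read of aggregate (540/590 nm) versus monomer (490/535 nm) fluorescence.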

[13] = qHTS assay to test for compound auto fluorescence at 590 nm (red) in HepG2 cells (AID 720674)
Method in brief: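 HepG2 cells, 2,000 per well in MEM with 10% FBS, attached overnight at 37 C, then got 23 nL compound or DMSO. After 1 hr at 37 C, 5% CO2, red fluorescence was read at 540/590 nm against Rose Bengal sodium as reference.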

[14] = qHTS assay to test for compound auto fluorescence at 535 nm (green) in HepG2 cells (AID 720675)
[15] = qHTS assay to test for compound auto fluorescence at 460 nm (blue) in HEK293 cells (AID 720678)
Method in brief: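 Measured: blue fluorescence (Ex 405/Em 460 nm) of compound-treated HEK293 cells, incubated overnight at 37C with 5% CO2 and scaled to triamterene equivalents.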

[16] = qHTS assay to test for compound auto fluorescence at 590 nm (red) in HEK293 cells (AID 720679)
Method in brief: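 Using HEK293 cells at 2,000 per well, the screen added 23 nL of each compound after cell attachment and incubated overnight (37C, 5% CO2). The plate reader then captured red-label fluorescence, Ex/Em 540/590nm.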

[17] = qHTS assay to test for compound auto fluorescence at 460 nm (blue) in HEK293 cell free culture (AID 720681)
Method in brief: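 Compounds were added to cell-free DMEM with 10% FBS and fluorescence read directly. The blue channel used 405 nm excitation and 460 nm emission, with triamterene as the reference fluorophore.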

[18] = qHTS assay to test for compound auto fluorescence at 535 nm (green) in HEK293 cell free culture (AID 720682)
Method in brief: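 Using fluorescein as calibrant, autofluorescence was quantified at 485/535 nm in cell-free DMEM containing 10% FBS after pintool addition of compound or vehicle.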

[19] = qHTS assay to test for compound auto fluorescence at 590 nm (red) in HEK293 cell free culture (AID 720683)
Method in brief: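 Cell-free wells of DMEM with 10% FBS received compound, and intrinsic fluorescence was read at excitation/emission 540/590 nm. Values expressed as equivalence to Rose Bengal sodium.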

[20] = qHTS assay to test for compound auto fluorescence at 590 nm (red) in HepG2 cell free culture (AID 720684)
Method in brief: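 Compounds are added to culture medium (MEM, 10% FBS) lacking cells, then fluorescence is read at excitation 540 nm, emission 590 nm, with Rose Bengal sodium as the equivalency standard.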

[21] = qHTS assay to test for compound auto fluorescence at 460 nm (blue) in HepG2 cell free culture (AID 720685)
Method in brief: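 Compound (23 nL) or DMSO pinned into cell-free MEM with 10% FBS; blue fluorescence read at 405/460 nm excitation/emission, expressed as auto-fluorescence equivalency to triamterene.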

[22] = qHTS assay to test for compound auto fluorescence at 535 nm (green) in HepG2 cell free culture (AID 720686)
[23] = qHTS assay to identify small molecule antagonists of the glucocorticoid receptor (GR) signaling pathway - cell viability counter screen (AID 720693); further: nearly all actives have a fitted effect of over 55% in size
[24] = qHTS assay for identifying genotoxic compounds that show differential cytotoxicity against isogenic chicken DT40 cell lines with known DNA damage response pathways - Rad54/Ku70 mutant cell line (AID 743015); further: nearly all actives have a fitted effect of over 60% in size
[25] = qHTS assay to identify small molecule antagonists of the androgen receptor (AR) signaling pathway - cell viability counter screen (AID 743033; further: nearly all actives have a fitted effect of over 45% in size)
[26] = qHTS assay to identify small molecule antagonists of the androgen receptor (AR) signaling pathway using the MDA cell line - cell viability counter screen (AID 743041; further: nearly all actives have a fitted effect of over 45% in size)
Method in brief: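 Same-well cytotoxicity was assessed by CellTiter-Fluor in MDA-kb2 AR-luc cells after 16 h of compound treatment under R1881 agonism.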

[27] = qHTS assay to identify small molecule antagonists of the thyroid receptor (TR) signaling pathway (AID 743065); further: series mostly up to about 70 µM; nearly all actives have a fitted effect of over 55% in size
Method in brief: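 GH3.TRE-Luc rat pituitary cells (two TREs driving luciferase) were dosed with compound, then stimulated with 1 nM T3 (final) for 23.5 h at 37 C. ONE-Glo luminescence was the read-out, with CellTiter-Fluor fluorescence as the cytotoxicity counter-screen.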

[28] = tested on: thyroid hormone receptor (rat, GH3 cells); assay: qHTS assay to identify small molecule agonists of the thyroid receptor (TR) signaling pathway (AID 743066; calls by dose curve)
[29] = molecular target: Estrogen receptor (Homo sapiens) (UniProt P03372); assay: qHTS assay to identify small molecule antagonists of the estrogen receptor alpha (ER-alpha) signaling pathway (AID 743069; active means well fitted curve in the direction sought with a large enough effect in the signal ratio in the repeat runs, not every such curve was filed as active; the % refers to the signal ratio)
Chain of Estrogen receptor (Homo sapiens) (P03372 whole entry, looked up): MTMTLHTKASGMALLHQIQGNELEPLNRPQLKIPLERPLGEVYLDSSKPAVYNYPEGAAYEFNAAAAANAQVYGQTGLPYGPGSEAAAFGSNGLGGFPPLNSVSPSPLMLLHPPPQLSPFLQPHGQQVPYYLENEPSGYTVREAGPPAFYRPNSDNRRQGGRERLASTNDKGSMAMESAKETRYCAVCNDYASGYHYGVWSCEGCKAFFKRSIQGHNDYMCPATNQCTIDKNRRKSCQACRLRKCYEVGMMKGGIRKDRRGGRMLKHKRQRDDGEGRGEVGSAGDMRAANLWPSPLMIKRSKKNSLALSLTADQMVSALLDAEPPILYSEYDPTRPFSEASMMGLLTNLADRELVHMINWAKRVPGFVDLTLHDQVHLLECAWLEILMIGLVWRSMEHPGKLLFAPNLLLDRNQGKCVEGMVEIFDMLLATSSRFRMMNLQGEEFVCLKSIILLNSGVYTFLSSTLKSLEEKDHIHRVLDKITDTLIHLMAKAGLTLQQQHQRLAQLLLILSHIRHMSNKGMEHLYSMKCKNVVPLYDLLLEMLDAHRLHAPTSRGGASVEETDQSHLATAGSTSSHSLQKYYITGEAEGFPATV
Method in brief: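 Reporter cells (ER-alpha-bla, HEK293 background) are conditioned overnight in stripped-serum medium (2% charcoal-stripped FBS). Compound and 17beta-estradiol exposure runs 18 hr at 37C, 5% CO2.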

[30] = molecular target: Estrogen receptor (Homo sapiens) (UniProt P03372); assay: qHTS assay to identify small molecule agonists of the estrogen receptor alpha (ER-alpha) signaling pathway (AID 743075; calls by dose curve;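 further: HEK293 GripTite cells with ER-alpha and UAS-driven beta-lactamase reporter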)
[31] = molecular target: Estrogen receptor (Homo sapiens) (UniProt P03372); assay: qHTS assay to identify small molecule agonists of the estrogen receptor alpha (ER-alpha) signaling pathway using the BG1 cell line (AID 743079); further: nearly all actives have a fitted effect of over 20% in size
[32] = qHTS assay to identify small molecule antagonists of the estrogen receptor alpha (ER-alpha) signaling pathway using the BG1 cell line (AID 743080; calls by dose curve;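 further: BG1 cells stimulated with 17beta-estradiol alongside compound; series mostly up to about 70 µM; nearly all actives have a fitted effect of over 25% in size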)
Method in brief: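 Quantitative HTS on the Tox21 10K library: BG1 cells with endogenous ER-alpha and ERE-luciferase reporter, 17beta-estradiol stimulation, 21.5 h compound exposure, luminescence endpoint with parallel fluorescence cytotoxicity counter-read.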

[33] = qHTS assay to identify small molecule antagonists of the estrogen receptor alpha (ER-alpha) signaling pathway using the BG1 cell line - cell viability counter screen (AID 743081);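 further: compound given together with 17beta-estradiol as the ER stimulus; series mostly up to about 70 µM; nearly all actives have a fitted effect of over 45% in size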
Aromatase (Homo sapiens) = Aromatase (Homo sapiens) (UniProt P11511); assay: qHTS assay to identify aromatase inhibitors (AID 743083); further: series mostly up to about 70 µM; nearly all actives have a fitted effect of over 55% in size
Chain of Aromatase (Homo sapiens) (P11511 whole entry, looked up): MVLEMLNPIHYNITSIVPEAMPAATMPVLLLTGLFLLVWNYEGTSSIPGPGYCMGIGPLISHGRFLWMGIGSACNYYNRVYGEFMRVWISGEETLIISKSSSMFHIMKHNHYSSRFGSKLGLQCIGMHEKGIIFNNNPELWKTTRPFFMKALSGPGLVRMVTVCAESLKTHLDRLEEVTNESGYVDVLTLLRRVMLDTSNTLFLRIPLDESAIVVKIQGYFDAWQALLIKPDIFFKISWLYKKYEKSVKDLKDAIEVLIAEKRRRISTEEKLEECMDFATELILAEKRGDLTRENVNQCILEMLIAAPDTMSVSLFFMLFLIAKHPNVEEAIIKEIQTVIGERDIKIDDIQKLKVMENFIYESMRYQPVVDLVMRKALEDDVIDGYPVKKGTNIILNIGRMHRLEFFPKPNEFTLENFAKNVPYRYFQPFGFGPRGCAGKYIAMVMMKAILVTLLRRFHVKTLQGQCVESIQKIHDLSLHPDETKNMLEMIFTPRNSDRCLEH

[34] = qHTS assay to identify aromatase inhibitors - cell viability counter screen (AID 743084);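 further: cells stimulated with testosterone during compound exposure; nearly all actives have a fitted effect of over 55% in size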
[35] = molecular target: Aryl hydrocarbon receptor (Homo sapiens) (UniProt P35869); assay: qHTS assay to identify small molecule that activate the aryl hydrocarbon receptor (AhR) signaling pathway (AID 743085);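 further: HG2L7.5c1 human HepG2 liver cells with stably integrated DRE-driven firefly reporter; series mostly up to about 70 µM; nearly all actives have a fitted effect of over 15% in size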
Chain of Aryl hydrocarbon receptor (Homo sapiens) (P35869 whole entry, looked up): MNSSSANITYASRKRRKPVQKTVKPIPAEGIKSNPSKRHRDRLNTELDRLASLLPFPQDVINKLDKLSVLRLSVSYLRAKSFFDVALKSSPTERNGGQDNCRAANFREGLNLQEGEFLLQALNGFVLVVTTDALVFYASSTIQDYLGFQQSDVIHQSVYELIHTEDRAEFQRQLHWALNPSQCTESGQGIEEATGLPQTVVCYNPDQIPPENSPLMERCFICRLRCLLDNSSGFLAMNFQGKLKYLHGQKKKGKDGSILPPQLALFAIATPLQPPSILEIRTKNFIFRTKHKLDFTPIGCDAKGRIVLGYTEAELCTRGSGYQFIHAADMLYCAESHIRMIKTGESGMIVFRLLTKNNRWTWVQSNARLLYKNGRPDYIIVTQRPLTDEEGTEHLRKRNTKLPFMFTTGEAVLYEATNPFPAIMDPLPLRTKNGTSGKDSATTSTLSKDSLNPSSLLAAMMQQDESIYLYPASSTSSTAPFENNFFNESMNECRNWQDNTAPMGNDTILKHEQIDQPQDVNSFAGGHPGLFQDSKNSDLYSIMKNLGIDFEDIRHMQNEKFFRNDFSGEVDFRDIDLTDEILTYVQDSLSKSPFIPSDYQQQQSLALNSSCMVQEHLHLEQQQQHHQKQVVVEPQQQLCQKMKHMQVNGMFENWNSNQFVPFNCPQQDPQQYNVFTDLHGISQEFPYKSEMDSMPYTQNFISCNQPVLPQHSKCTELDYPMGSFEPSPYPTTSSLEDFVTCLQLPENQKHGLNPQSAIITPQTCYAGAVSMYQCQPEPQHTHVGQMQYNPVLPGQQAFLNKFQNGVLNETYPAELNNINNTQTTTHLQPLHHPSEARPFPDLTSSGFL
Method in brief: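 Measured in HG2L7.5c1 cells: CellTiter-Fluor signal (30 min incubation, 37C) for viability, then luciferase luminescence (30 min, room temperature). Compound contact time was 24 h at 37C, following a 5 h pre-incubation.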

[36] = qHTS assay to identify small molecule that activate the aryl hydrocarbon receptor (AhR) signaling pathway - cell viability counter screen (AID 743086);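 further: HepG2 liver cells carrying the AhR DRE luciferase reporter; series mostly up to about 70 µM; nearly all actives have a fitted effect of over 45% in size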
Method in brief: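 HepG2-AhR-luc (HG2L7.5c1) cells, 4000/well, treated 24 h at 37 C with compound; viability measured as CellTiter-Fluor fluorescence after 30 min in the same wells as the luciferase read.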

[37] = qHTS assay to identify small molecule phospholipidosis (PLD) inducers (AID 1259344; active means well fitted curve in the direction sought with a large enough effect; an effect the other way counts as inactive or inconclusive)
Method in brief: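 Quantitative HTS in HepG2: compound plus LipidTOX Red dye for 24 h, paraformaldehyde fixation with Hoechst 33342, widefield high-content imaging; amiodarone as positive and DMSO as negative control.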

Measured: Potency

CCCN(CCC)CCc1ccc(O)c(O)c1
inactive: [1] | [2] | [3] | [4] | [5] | [6]

O=P(O)(O)C(Cl)(Cl)P(=O)(O)O
inactive: all assays above
